From PubChem BioAssay (Tox21)
Records with an inconclusive call do not appear. Calls of active or inactive are those of the source. Unless noted, calls follow the shape of the dose curve; as a rule, active = well fitted curve in the direction sought with a large enough effect in the repeat runs; inconclusive = weak or mixed curves; inactive = flat fitted curve, though single readings scatter. Positions of bridges follow the written chain, without caps; N, C: chain ends. Non-standard residues stand in square brackets, D forms with d. Residues, ends and D or L forms follow the SMILES beside them. hArg = N=C(N)NCCCC[C@H](N)C(=O)O; Mpa = O=C(O)CCS

Columns and labels:
[1] = qHTS assay to test for compound auto fluorescence at 535 nm (green) in HEK293 cells (AID 720680)
[2] = qHTS assay to test for compound auto fluorescence at 460 nm (blue) in HEK293 cell free culture (AID 720681)
Outline: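 Blue fluorescence (Ex 405/Em 460 nm, triamterene-equivalent) was read immediately after pin transfer of compound or DMSO into medium (DMEM, 10% FBS) without cells.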

[3] = qHTS assay to test for compound auto fluorescence at 535 nm (green) in HEK293 cell free culture (AID 720682)
Outline: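 Each library compound, or DMSO control, is added by pintool to medium alone, comprising DMEM and 10% FBS. Emission at 535 nm following 485 nm excitation is quantified against fluorescein.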

[4] = qHTS assay to test for compound auto fluorescence at 590 nm (red) in HEK293 cell free culture (AID 720683)
Outline: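 Red-channel autofluorescence of compounds in culture medium (DMEM, 10% FBS), no cells, measured at 540/590 nm. Rose Bengal sodium is the reference fluorophore for equivalence.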

[5] = qHTS assay to test for compound auto fluorescence at 590 nm (red) in HepG2 cell free culture (AID 720684)
Outline: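 Steps: dispense MEM/10% FBS medium, no cells; pin compound or DMSO vehicle; read red channel, Ex/Em 540/590 nm. Output given as Rose Bengal sodium equivalents.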

[6] = qHTS assay to test for compound auto fluorescence at 460 nm (blue) in HepG2 cell free culture (AID 720685)
Outline: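 Compound (23 nL) or DMSO pinned into cell-free MEM with 10% FBS; blue fluorescence read at 405/460 nm excitation/emission, expressed as auto-fluorescence equivalency to triamterene.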

[7] = qHTS assay to test for compound auto fluorescence at 460 nm (blue) in HepG2 cells (AID 720687)
Outline: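 Blue-channel autofluorescence (Ex/Em 405/460 nm, triamterene-equivalent) was measured after 1 hr compound exposure at 37 C, 5% CO2. Cells were HepG2, plated overnight at 37 C in MEM plus 10% FBS.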

[8] = qHTS assay to test for compound auto fluorescence at 535 nm (green) in HepG2 cell free culture (AID 720686)
[9] = target: Glucocorticoid receptor (Homo sapiens) (UniProt P04150); test: qHTS assay to identify small molecule antagonists of the glucocorticoid receptor (GR) signaling pathway (AID 720692; active = well fitted inhibition curve with a large enough effect in the signal ratio in the repeat runs, not every such curve was filed as active; the % refers to the signal ratio)
Glucocorticoid receptor (Homo sapiens), sequence (P04150 whole entry, looked up): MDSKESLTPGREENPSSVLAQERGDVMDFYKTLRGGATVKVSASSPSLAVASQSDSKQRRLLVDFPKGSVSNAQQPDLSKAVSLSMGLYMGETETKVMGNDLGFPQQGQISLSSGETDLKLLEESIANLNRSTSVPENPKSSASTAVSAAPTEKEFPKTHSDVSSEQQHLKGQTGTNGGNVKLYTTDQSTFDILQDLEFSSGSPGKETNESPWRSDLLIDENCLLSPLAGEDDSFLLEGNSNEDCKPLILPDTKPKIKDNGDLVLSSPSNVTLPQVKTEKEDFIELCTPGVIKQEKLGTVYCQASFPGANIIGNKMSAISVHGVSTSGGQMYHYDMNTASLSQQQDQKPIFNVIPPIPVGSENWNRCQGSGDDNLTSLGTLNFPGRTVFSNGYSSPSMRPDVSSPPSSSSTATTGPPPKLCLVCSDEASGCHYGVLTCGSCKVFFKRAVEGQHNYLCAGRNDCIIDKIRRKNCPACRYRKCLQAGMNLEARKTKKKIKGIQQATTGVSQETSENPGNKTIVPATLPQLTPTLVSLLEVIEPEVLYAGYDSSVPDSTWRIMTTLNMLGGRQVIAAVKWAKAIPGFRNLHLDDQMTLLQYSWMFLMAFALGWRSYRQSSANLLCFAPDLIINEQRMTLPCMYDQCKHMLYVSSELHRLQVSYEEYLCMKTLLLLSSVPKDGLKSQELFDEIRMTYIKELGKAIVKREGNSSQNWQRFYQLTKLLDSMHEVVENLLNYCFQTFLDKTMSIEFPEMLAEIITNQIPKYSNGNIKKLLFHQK
Outline: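 HeLa GR-bla cells; cmpd + dex 5 nM final, 18 h 37 C; LiveBLAzer B/G FRET substrate 2 h RT; fluorescence intensity read. Antagonist mode, qHTS.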

[10] = target: Glucocorticoid receptor (Homo sapiens) (UniProt P04150); test: qHTS assay to identify small molecule agonists of the glucocorticoid receptor (GR) signaling pathway (AID 720691; active = well fitted activation curve with a large enough effect in the signal ratio in the repeat runs, not every such curve was filed as active; the % refers to the signal ratio)
Outline: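 Fluorescence intensity from LiveBLAzer B/G FRET substrate (2 h, room temperature) reports beta-lactamase expression driven by the glucocorticoid response element in GR-bla HeLa cells after 18 h compound exposure at 37 C.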
% is scaled to controls: 0 for no effect and ±100 for the full control effect.

CCOC(=O)CC1(C)OCC(C)O1 (centres undefined)
inactive: outcome [1] | outcome [2] | outcome [3] | outcome [4] | outcome [5] | outcome [6] | outcome [7]

CC(C)Nc1ccccc1
inactive: outcome [1] | outcome [2] | outcome [3] | outcome [4] | outcome [5] | outcome [6] | outcome [8] | outcome [7] | outcome [9]

CCCC(=O)Nc1ccc(OCC(O)CNC(C)C)c(C(C)=O)c1 (centres undefined)
inactive: fluorescence, % of fluorescein [1] -0.0845% [at 18.6 µM] | fluorescence, % of fluorescent control [2] 0.175% [at 18.6 µM] | activity change [3] -0.021% [at 18.6 µM] | fluorescence, % of fluorescent control [4] 0.214% [at 18.6 µM] | fluorescence, % of Rose Bengal [5] -0.252% [at 18.6 µM] | fluorescence, % of fluorescent control [6] -0.0068% [at 18.6 µM] | fluorescence, % of fluorescein control [8] -0.0602% [at 18.6 µM] | fluorescence, % of fluorescent control [7] 0.0344% [at 18.6 µM] | Potency [10] | outcome [9]

NC(=O)[C@@H]1CSSCCC(=O)N[C@@H](CCCCN=C(N)N)C(=O)NCC(=O)N[C@@H](CC(=O)O)C(=O)N[C@@H](Cc2c[nH]c3ccccc23)C(=O)N2CCC[C@H]2C(=O)N1 ([Mpa][hArg]GDWPC-NH2; disulfide 1-7)
inactive: outcome [1] | outcome [2] | outcome [3] | outcome [4] | outcome [5] | outcome [6] | outcome [8] | outcome [9]

O=C(CN1CCNCC1)NC1CCCCC1
inactive: outcome [1] | outcome [2] | outcome [3] | outcome [4] | outcome [5] | outcome [6] | outcome [8] | outcome [7] | Potency [10] | outcome [9]

C=CCCCC
inactive: outcome [1] | outcome [2] | outcome [3] | outcome [4] | outcome [5] | outcome [6] | outcome [8] | outcome [9]

CC1(C)Oc2ccc(C#N)cc2[C@@H](N2CCCC2=O)[C@@H]1O
inactive: outcome [1] | outcome [2] | outcome [3] | outcome [4] | outcome [5] | outcome [6] | outcome [8] | outcome [9]

O=Cc1ccccc1Cl
inactive: outcome [1] | outcome [2] | outcome [3] | outcome [4] | outcome [5] | outcome [6] | outcome [8] | outcome [7] | Potency [10] | outcome [9]

CCCCCCCCCCCCCCC(=O)NC(CO)CCCCCCCCCCCCCC (centres undefined)
inactive: outcome [1] | outcome [2] | outcome [3] | outcome [4] | outcome [5] | outcome [6] | outcome [8] | outcome [7] | outcome [9]

C[Si]1(C)O[Si](C)(C)O[Si](C)(C)O[Si](C)(C)O[Si](C)(C)O1
inactive: outcome [1] | outcome [2] | outcome [3] | outcome [4] | outcome [5] | outcome [6] | outcome [8] | outcome [7] | Potency [10] | outcome [9]

CCCCOC(=O)[C@H](C)O
inactive: outcome [1] | outcome [2] | outcome [3] | outcome [4] | outcome [5] | outcome [6] | outcome [8] | Potency [10] | outcome [9]

C=CC/C=C/C
inactive: outcome [1] | outcome [2] | outcome [3] | outcome [4] | outcome [5] | outcome [6] | outcome [8] | outcome [7] | outcome [9]

CCC(C)C(=O)OCCc1ccccc1 (centres undefined)
inactive: outcome [1] | outcome [2] | outcome [3] | outcome [4] | outcome [5] | outcome [6] | outcome [8] | outcome [7] | Potency [10] | outcome [9]

CC(=O)CCc1ccc(OC(C)=O)cc1
inactive: outcome [1] | outcome [2] | outcome [3] | outcome [4] | outcome [5] | outcome [6] | outcome [8] | outcome [7] | Potency [10] | outcome [9]

CC(=O)CCC1=C(C)CCCC1(C)C
inactive: outcome [1] | outcome [2] | outcome [3] | outcome [4] | outcome [5] | outcome [6] | outcome [8] | outcome [7] | outcome [9]

CC(O)CC(C)O (centres undefined)
inactive: outcome [1] | outcome [2] | outcome [3] | outcome [4] | outcome [5] | outcome [6] | outcome [8] | outcome [7] | outcome [9]

CC1CCc2c(N3CCC(O)CC3)c(F)cc3c(=O)c(C(=O)O)cn1c23 (centres undefined)
inactive: outcome [1] | outcome [2] | outcome [3] | outcome [4] | outcome [5] | outcome [6] | outcome [8] | outcome [7] | Potency [10] | outcome [9]

Cc1cccc(Cl)c1
inactive: outcome [1] | outcome [2] | outcome [3] | outcome [4] | outcome [5] | outcome [6] | outcome [8] | outcome [9]

O=C(O)CCCCCC(=O)O
inactive: outcome [1] | outcome [2] | outcome [3] | outcome [4] | outcome [5] | outcome [6] | outcome [8] | outcome [7] | outcome [9]

CC(=O)O[C@H]1C[C@@H]2CC[C@@]1(C)C2(C)C
inactive: outcome [1] | outcome [2] | outcome [3] | outcome [4] | outcome [5] | outcome [6] | outcome [8] | Potency [10] | outcome [9]

Cc1c(NC(=O)c2cccnc2)c(=O)n(-c2ccccc2)n1C
inactive: fluorescence, % of fluorescein [1] -0.0295% [at 18.6 µM] | fluorescence, % of fluorescent control [2] -0.0145% [at 18.6 µM] | activity change [3] 0.0113% [at 18.6 µM] | fluorescence, % of fluorescent control [4] -0.0161% [at 18.6 µM] | fluorescence, % of Rose Bengal [5] 0.102% [at 18.6 µM] | fluorescence, % of fluorescent control [6] -0.005% [at 18.6 µM] | fluorescence, % of fluorescein control [8] -0.0688% [at 18.6 µM] | fluorescence, % of fluorescent control [7] 0.0214% [at 18.6 µM] | Potency [10] | outcome [9]

OCC1CCC(CO)CC1 (centres undefined)
inactive: outcome [1] | outcome [2] | outcome [3] | outcome [4] | outcome [5] | outcome [6] | outcome [8] | outcome [9]

CCCCCC/C=C/C(=O)OC
inactive: outcome [1] | outcome [2] | outcome [3] | outcome [4] | outcome [5] | outcome [6] | outcome [8] | outcome [7] | outcome [9]

COC(=O)CCCCC(=O)O
inactive: outcome [1] | outcome [2] | outcome [3] | outcome [4] | outcome [5] | outcome [6] | outcome [8] | outcome [9]

Fc1ccccc1
inactive: outcome [1] | outcome [2] | outcome [3] | outcome [4] | outcome [5] | outcome [6] | outcome [8] | Potency [10] | outcome [9]

CCCC(CC)c1ccccc1 (centres undefined)
inactive: outcome [1] | outcome [3] | outcome [4] | outcome [5] | outcome [6] | outcome [8] | outcome [7] | Potency [10] | outcome [9]
